Sampled rows, rich in hits. Any-hit rate of the full collection: about 3.1%.
ATG4B inhibitor: inhibitors of human ATG4B cysteine protease | ATG4B cleavage of LC3-PLA2, NBD-HPC fluorescence, 1 h | inhibition, % at 8.33 µM | 340,000 tested, 0.51% active | Q9Y4P1; in the data active = inhibition above about 40%
Target sequence (Q9Y4P1 whole entry, looked up): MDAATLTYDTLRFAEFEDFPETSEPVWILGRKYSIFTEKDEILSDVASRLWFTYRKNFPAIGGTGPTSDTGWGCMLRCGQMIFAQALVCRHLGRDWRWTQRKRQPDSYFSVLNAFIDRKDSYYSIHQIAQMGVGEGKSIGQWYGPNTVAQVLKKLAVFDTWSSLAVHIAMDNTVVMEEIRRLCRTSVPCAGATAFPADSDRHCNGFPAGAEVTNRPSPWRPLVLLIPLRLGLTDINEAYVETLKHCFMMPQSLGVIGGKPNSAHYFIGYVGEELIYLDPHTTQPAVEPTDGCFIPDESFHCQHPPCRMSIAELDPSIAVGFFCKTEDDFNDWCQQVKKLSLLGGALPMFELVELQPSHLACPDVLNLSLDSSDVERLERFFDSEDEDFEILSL
PREPL inhibitor: inhibits the human prolyl oligopeptidase-like enzyme. Q4J6C6. recombinant PREPL, fluorescence polarization activity-based probe. inhibition, % at 5.96 µM. 320,000 tested, 0.68% active. AID 2751; in the data active = inhibition above about 43%;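 also: 0% = enzyme with DMSO and 100% = wells lacking enzyme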
UBC13 polyUb: blocks human UBC13 polyubiquitin chain formation; inhibition, % at 20 µM; TR-FRET; 330,000 tested, 0.47% active; P61088; in the data active = inhibition above about 45%, passing the limit was not always enough
Target sequence (P61088 whole entry, looked up): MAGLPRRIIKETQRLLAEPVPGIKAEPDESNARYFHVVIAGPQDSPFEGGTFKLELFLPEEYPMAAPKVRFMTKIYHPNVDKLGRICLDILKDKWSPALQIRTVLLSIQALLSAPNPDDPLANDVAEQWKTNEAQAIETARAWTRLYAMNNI
MEKK3 PB1 HTS: raises or lowers MEK5 binding to the human MEKK3 PB1 domain; AID 1529; bead-based flow cytometry, Alexa488-MEK5 binding to MEKK3; actives lie on both sides; 0 = blocked by unlabeled MEK5, 100 = vehicle; 290,000 tested, 1.4% active; Q99759; binding response (% of control), % at 10 µM;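 active = binding response more than 3 SD above or below the average of its plate-row segment, actives on both sides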;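 also: Alexa488 bead fluorescence after subtracting the streptavidin-only scavenger bead signal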
MEKK2 mut-MEK5: signal of MEK5 binding to mutant human MEKK2 PB1 domain; bead flow cytometry, Alexa488-MEK5 binding to MEKK2 mutant; percent response, % at 10 µM; 290,000 tested, 0.35% active; AID 1530; in the data active = percent response above about 24%, passing the limit was not always enough
MEKK2wt PB1 HTS: raises or lowers MEK5 binding to wildtype human MEKK2 PB1 domain | binding response (% of control), % at 10 µM | 290,000 tested, 1.1% active | Q9Y2U5 | bead flow cytometry, Alexa488-MEK5 binding to MEKK2 WT; actives lie on both sides; in the data active = binding response below about 67% or above about 130%
The depositor's hits bear a star; i = inactive; . = no result given; [ ] = remark or other dose.

SMILES	ATG4B inhibitor	PREPL inhibitor	UBC13 polyUb	MEKK3 PB1 HTS	MEKK2 mut-MEK5	MEKK2wt PB1 HTS
CCC1CCCCN1CCCNC(=O)Cn1cnc2sc(C)c(S(=O)(=O)N3CC(C)CC(C)C3)c2c1=O (stereo unspecified)	-4	-14	3	101	26*	135*
O=C(CSCc1cccc(Cl)c1)OCc1nc2ccsc2c(=O)[nH]1	-6	0	-8	.	.	.
CCN(CC)c1ccc(/C=C/c2cccc[n+]2C)c(OC)c1	6	-52	i	98	21	12*
Cc1cccc(NC(=O)CSCC(=O)N2CCN(C(=O)c3ccco3)CC2)c1	-1	15	5	.	.	.
Cc1ccc(-n2c(-c3ccc(Br)cc3)c[n+]3c2CCc2ccc4cccnc4c2-3)cc1	20	23	.	105	24	153*
Cc1ccc([N+](=O)[O-])c(OCCCN2CCC(Cc3ccccc3)CC2)c1	-1	7	.	111	15	143*
CCOC(=O)c1c(C)n(CC)c2ccc(OC(=O)c3ccc([N+](=O)[O-])cc3)cc12	0	49*	-5	96	-1	98
COc1ccc(OC)c(S(=O)(=O)NCCS(=O)(=O)N2CCN(c3ccccc3)CC2)c1	-6	-29	9	96	-2	92
COc1ccc([N+](=O)[O-])cc1NC(=O)COC(=O)Cc1cc(OC)c(OC)c(OC)c1	-19	-4	-4	99	-1	99
Cc1ccc(NC(=S)NNC(=O)c2nn(C)cc2Cl)cc1	-6	-2	-2	100	7	100
O=[N+]([O-])c1ccc(/C=C2\CCC(C3=CCCC3)=C2N2CCOCC2)cc1	-3	16	-33	101	2	1.0*
CCc1ccc(N2C(=O)Cc3c2nc(N)c(C#N)c3N)cc1	-16	44*	-6	98	-1	96
CCCCn1c(N)c(N(CCOC)C(=O)c2c(-c3ccccc3)noc2C)c(=O)[nH]c1=O	4	13	-3	.	.	.
CCCN1CCN(C(=O)C2CCN(S(=O)(=O)c3ccc4c(c3)NC(=O)C(C)S4)CC2)CC1 (stereo unspecified)	-10	1	4	100	25*	51*
O=C(/C=C/c1ccc(F)cc1)Nc1cc(S(=O)(=O)N2CCOCC2)ccc1N1CCCC1	-5	13	-10	101	9	88
CC1(C)CC(=O)/C(=C\c2cccc([N+](=O)[O-])c2)C(C)(C)N1	10	25	-9	132*	1	107
CC(C)OC(=O)C(C(=O)C(F)(F)F)c1cc(NS(=O)(=O)c2ccc3ccccc3c2)c2ccccc2c1O (stereo unspecified)	51*	-1	-29	98	3	101
COc1ccc(N=c2scc(-c3ccc(S(=O)(=O)N4CCOCC4)cc3)n2CCCO)cc1	.	.	.	2.0*[inhibitor]	-36	3.0*[inhibitor]
Cc1ccc(N(CC(=O)Nc2ccccc2C(=O)NCc2ccco2)S(=O)(=O)c2ccccc2)cc1C	-15	5	-8	99	29*	119
CCOc1ccc(/C=N/OCC(=O)Nc2ccc(OCc3ccccc3)cc2)cc1OC	6	-26	1	123	3	110
C(=N\NC1=Nc2cccc3cccc1c23)/c1cccnc1	-28	23	-44	96	9	11*
COc1ccccc1NC(=O)CC12CC3CC(CC(Br)(C3)C1)C2	1	-3	2	101	0	99
COc1ccc(Cn2c(C)nc3c(c(=O)c4ccccc4n3C)c2=O)cc1	15	-2	21	104	21	102
CN(C)S(=O)(=O)c1ccc(Cl)c(NC(=O)CN2C(=O)NC(C)(C3CC3)C2=O)c1 (stereo unspecified)	-6	10	2	101	2	103
CC(=O)Nc1c(O)nc(SCC(=O)Nc2nnc(SCc3ccccc3)s2)[nH]c1=O	-3	19	-3	103	-1	99
SMILES	ATG4B inhibitor	PREPL inhibitor	UBC13 polyUb	MEKK3 PB1 HTS	MEKK2 mut-MEK5	MEKK2wt PB1 HTS
O=C(O)CCNc1cc(N2CCN(C(=O)c3ccco3)CC2)c2noc3c2c1C(=O)c1ccccc1-3	22	38	-140	63*[inhibitor]	-17	48*[inhibitor]
Cc1cccc(C)c1OCC(=O)NNC(=S)NC(=O)C1CC1	-7	9	85*	103	6	109
O=C1N/C(=N/O)S/C1=C/c1cccc([N+](=O)[O-])c1	-6	3	-16	108	-6	101
O=C1Nc2cc(C(=O)NCCN3CCCCCC3)ccc2S/C1=C\c1ccccc1	-3	-13	36	110	43*	219*
O=c1c2ccccc2nc(/C=C/c2ccccc2)n1CCc1ccccc1	4	-7	7	102	14	107
Clc1ccc(CN2C3=NCCCN3c3ccccc32)cc1Cl	-3	14	18	96	-4	98
O=C(Nc1ccccc1C(=O)NCCCN1CCOCC1)c1ccc(F)cc1	-1	-1	2	1.0*[inhibitor]	-13	-2.0*[inhibitor]
COc1ccc(CN2CCNC(=O)C2CC(=O)NC2CCCCCCC2)cc1C (stereo unspecified)	3	7	-4	108	28*	128
CCn1c(C)c(C)c2cc(C(=O)NCCCN3CCCCCC3)ccc21	4	26	12	100	17	136*
CCCCN1C(=S)NC[C@@H]1c1ccccc1	5	-2	2	105	3	101
Cc1cc(-c2csc(N)n2)c(C)n1CCC(C)C	0	41	-25	101	-2	59*
CNC(=O)c1nn(C)c(=O)[nH]c1=O	1	.	.	.	.	.
Cn1c2ccccc2c(=O)c2ccc(C#Cc3ccc(N)cc3)cc21	13	23	-10	102	8	22*
C=CCn1c(SCC(=O)Nc2cc3oc4ccccc4c3cc2OC)nnc1-c1cnccn1	-11	12	6	110	11	140*
CCN(CC)CCNC(=O)c1[nH]c2ccc(OCc3ccccc3)cc2c1C	-2	16	32	110	17	184*
COc1nc(-c2cccs2)cc(-c2ccc(C)cc2)c1C#N	-8	4	28	105	5	99
CC(=O)c1ccc(N2CCN(C(=O)c3ccc(NC(=O)C4CCCO4)cc3)CC2)cc1 (stereo unspecified)	-10	-2	6	81*[inhibitor]	-5	87
O=C(O)c1[nH]c2ccccc2c1C(c1ccccc1)c1c(C(=O)O)[nH]c2ccccc12	12	-1	-20	93	0	96
CCOc1cc(/C=C2/C(=O)N(c3ccccc3)N=C2C)ccc1OC(=O)c1cccs1	3	54*	-67	103	2	97

Screening data deposited in PubChem BioAssay by several laboratories.
